PLK1 PBD inh: blocks phosphopeptide binding to human PLK1 polo-box domain. P53350. Plk1 PBD binding of FITC phosphopeptide, fluorescence polarization. Potency, µM, inactives show max response, negative = inhibition, usual class: inhibitors. 360,000 compounds, 2.8% hits; further: series mostly up to about 57 µM; on the % scale 0 is the no-effect control and ±100 the full control effect; nearly all actives have a fitted effect of over 65% in size
Target sequence (P53350 whole entry, looked up, the tested form may be a part): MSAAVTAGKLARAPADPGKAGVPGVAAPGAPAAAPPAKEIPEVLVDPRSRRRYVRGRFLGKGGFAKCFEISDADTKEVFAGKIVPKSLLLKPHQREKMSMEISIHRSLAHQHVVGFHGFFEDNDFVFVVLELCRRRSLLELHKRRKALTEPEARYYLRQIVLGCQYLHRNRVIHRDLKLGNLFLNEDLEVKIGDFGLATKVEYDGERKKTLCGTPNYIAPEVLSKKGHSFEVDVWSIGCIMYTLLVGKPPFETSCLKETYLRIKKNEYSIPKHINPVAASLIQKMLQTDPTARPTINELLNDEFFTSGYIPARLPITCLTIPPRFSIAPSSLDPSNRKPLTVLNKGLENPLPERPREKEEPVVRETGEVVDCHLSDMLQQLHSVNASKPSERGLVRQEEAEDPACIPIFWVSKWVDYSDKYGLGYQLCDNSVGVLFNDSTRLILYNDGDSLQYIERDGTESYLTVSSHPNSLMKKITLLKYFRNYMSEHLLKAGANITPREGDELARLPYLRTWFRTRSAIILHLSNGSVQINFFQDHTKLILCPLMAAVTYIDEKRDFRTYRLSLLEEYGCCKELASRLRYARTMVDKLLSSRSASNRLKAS
HP1b chromo inh: blocks HP1-beta chromodomain binding to methylated histone tails. P83916. AlphaScreen HP1-beta / biotin-H3K9me3 peptide binding. Potency, µM (titrated, usually from 114 µM), for inactives: at the highest dose activity change, negative = inhibition, most hits filed as inhibitors. 390,000 compounds, 0.56% hits; further: nearly all actives have a fitted effect of over 70% in size
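AlphaScreen: HP1-beta (50 nM) preformed 30 min with biotin-H3(1-18)K9me3 peptide (50 nM) in PBS pH 7.4, 0.01% Tween-20. Compound added for 30 min at RT, then streptavidin donor/nickel chelate acceptor beads (10 ug/mL) for 30 min.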
JMJD2A Tudor: JMJD2A Tudor domain (human) inhibition; O75164; AlphaScreen JMJD2A-Tudor / H3K4me3 peptide binding; Potency, µM (series often up to 114 µM), for inactives: at the highest dose activity change, negative = inhibition, hits mostly inhibitors; 390,000 compounds, 4.4% hits; AID 504339; further: on the % scale 0 is the no-effect control and ±100 the full control effect; nearly all actives have a fitted effect of over 50% in size
BAZ2B block: blocks human BAZ2B; AlphaScreen BAZ2B-H3K14Ac peptide displacement; Q9UIF8; Potency, µM (doses to about 114 µM), without a hit: top-dose activity change, negative = inhibition, most hits filed as inhibitors; AID 504333; 360,000 compounds, 4.4% hits; further: on the % scale 0 is the no-effect control and ±100 the full control effect; nearly all actives have a fitted effect of over 60% in size
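Multi-concentration screen (max 110 uM) measuring displacement of acetylated histone H3 peptide from BAZ2B by AlphaScreen, using 50 nM protein, 50 nM peptide and 10 ug/mL streptavidin donor plus Ni-chelate acceptor beads.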
Sfp inh: blocks B. subtilis Sfp PPTase activity; Potency, µM, for inactives: largest response in the series, negative = inhibition, usual class: inhibitors; 310,000 compounds, 3.5% hits; Biochemical Sfp PPTase activity, qHTS;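 further: the enzyme is Sfp with the accession as filed and its product quenches rhodamine fluorescence; 0% = enzyme reaction without inhibitor and -100% = no enzyme wells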
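After 15 min at room temperature with compound, 15 nM Sfp received 5 uM rhodamine-CoA plus 12.5 uM BHQ-2-ybbR (50 mM Hepes pH 7.6, 10 mM MgCl2). Rate came from the fluorescence difference over 30 min, ex 525/em 598 nm.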
G9a inh: G9a (human) methyltransferase inhibition; Potency, µM (doses to about 102 µM), for the others: at the highest dose activity, negative = inhibition, usual class: inhibitors; 350,000 compounds, 8.8% hits; G9a H3K9 monomethylation, AlphaScreen, 2 h; Q96KQ7; further: on the % scale 0 is the no-effect control and ±100 the full control effect; nearly all actives have a fitted effect of over 75% in size
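G9a (20 nM) preincubated 15 min RT with compounds, then 500 nM biotinylated H3K9 peptide and 20 uM SAM added; 2 h RT reaction. Monomethyl-H3K9 product detected by AlphaScreen with anti-H3K9me1 antibody, streptavidin donor and anti-rabbit IgG acceptor beads.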
* = called active by the depositor; ? = inconclusive; . = no result given; [ ] = remark or other dose. The list is not random: actives were taken first. Their share in the collection is about 12%. The call rests on the fitted dose curve; in most records, active means well fitted curve in the direction sought with a large enough effect; inconclusive means small, poorly fitted or top-dose-only effect, or another doubt; inactive means no such curve, though single readings can be large; an effect the other way counts as inactive or inconclusive. Potency means the concentration at half of the fitted maximal effect.

SMILES	PLK1 PBD inh	HP1b chromo inh	JMJD2A Tudor	BAZ2B block	Sfp inh	G9a inh
O=C(Cc1ccccc1)NNC(=S)Nc1ccccc1	-13%	38%	-3%	0%	14%	?
Cc1ccc2cc(C(c3nnnn3C(C)(C)C)N3CCCC3)c(=O)[nH]c2c1C (stereo unspecified)	.	.	.	-29%	45µM*	32µM*
CC1CCCN(S(=O)(=O)c2cc3c(cc2Cl)NC(=O)CO3)C1 (stereo unspecified)	.	-9%	?	-30%	.	-9%[59 µM]
O=S(=O)(Nc1cccc(-c2ccc(N3CCCCC3)nn2)c1)c1ccc(F)cc1F	.	0%	-24%	-35%	.	?
COc1cc(Cl)ccc1NC(=S)N(CCCN1CCOCC1)Cc1cn(C)c2ccccc12	5.3µM*	?	?	?	11µM*	18µM*
COc1cc(Nc2cc(C)nc3ncnn23)cc(OC)c1OC	-3%	68%	-7%	8%	4%	45µM*
C/C(Cn1nnc([N+](=O)[O-])n1)=N\NC(=O)c1ccccc1O	30µM*	9%	45µM*	2%	-7%	-5%
COC(c1ccccc1)c1nc2ccccc2[nH]c1=O (stereo unspecified)	1%	17%	-6%	10%	13%	-9%[2.33 µM]
Cc1nnc(N2CCC(C(=O)NCCc3ccccc3Cl)CC2)c2nn(-c3ccccc3)c(C)c12	.	6%	-30%	-23%	.	-28%[59 µM]
COc1cc(OC)c(OC)cc1CN1CCc2ccccc2C1	-3%	?	56µM*	?	-6%	13µM*
CCOC(=O)C1=C(C)N=c2s/c(=C/c3cccc([N+](=O)[O-])c3O)c(=O)n2C1c1ccccc1 (stereo unspecified)	19µM*	14µM*	28µM*	7.1µM*	50µM*	2µM*
O=C(CNC(=O)c1ccc(Br)o1)Nc1cccc(S(=O)(=O)N2CCOCC2)c1	-10%	-3%	-23%	-1%	.	50µM*
CCN1CCCC1CNC(=O)c1ccc2c(c1)NC(=O)/C(=C\c1ccc(OC)c(OC)c1)S2 (stereo unspecified)	-14%	-17%[57 µM]	28µM*	25µM*	-12%	-9%[0.0925 µM]
CC(=O)Nc1ccc(N=NC2C(=O)N(C(N)=S)N=C2C)cc1 (stereo unspecified)	?	18%	-22%	-17%	?	79µM*
COCCn1c(C)cc(/C=C2/NC(=O)N(c3cccc(Cl)c3)C2=O)c1C	-4%	8%	-24%	-37%	11%	50µM*
CC(=O)Nc1ccc2nc(-c3ccncc3)[nH]c2c1	-5%	23%	-25%	?	-1%	5%
CN1C(=O)CC(NNC(=O)c2ccccc2)C1=O (stereo unspecified)	-2%	26%	0%	-1%	-1%	.
COc1cccc(CN2CCNC(=O)C2CC(=O)NCCc2ccccn2)c1 (stereo unspecified)	-7%	33%	-6%	-5%	-17%	?
CCOc1ccc(CN2CCNC(=O)C2CC(=O)NCc2csc(C)n2)cc1 (stereo unspecified)	-10%	18%	-18%	-6%	-9%	.
CC1CN(C2CCN(C(=O)c3ccccc3Cl)CC2)CC(C)O1 (stereo unspecified)	-4%	?	35µM*	?	-14%	?
COc1ccc(NC(=S)N(Cc2ccc(N(C)C)cc2)Cc2ccco2)cc1	-7%	?	50µM*	32µM*	-7%	?
COc1cccc(Nc2ncc3ncc(=O)n(C)c3n2)c1	.	.	.	.	7%	15%[0.501 µM]
Cc1ccc(C(=O)Nc2ccc(C(=O)N/N=C/c3c[nH]c4ccccc34)cc2)cc1	6%	29%	-11%	-12%	13%	12%
CC(C)C(NC(=O)/C(=C\c1ccco1)NC(=O)c1ccco1)C(=O)O (stereo unspecified)	-10%	33%	?	-21%	-5%	40µM*
Cn1c(CNC(=O)CNC(=O)c2cccc(F)c2)cc(=O)n(C)c1=O	-5%	33%	-16%	0%	14%	.
SMILES	PLK1 PBD inh	HP1b chromo inh	JMJD2A Tudor	BAZ2B block	Sfp inh	G9a inh
CC(C)(C)NC(=O)NC(=O)CN1CCN(S(=O)(=O)c2ccccc2)CC1	-1%	-2%	-20%	-16%	10%	6%
CCOC(=O)c1ccc2[nH]c(CSc3nnc(-c4cccc(F)c4)n3C)cc(=O)c2c1	.	17%[57 µM]	-13%	8%	.	-3%[59 µM]
COc1ccccc1CNC(=O)COC(=O)/C=C/c1ccc(OC(F)F)c(OC)c1	-5%	36%	-14%	1%	.	3%[0.501 µM]
Cc1nc(SCC(=O)Nc2cccc(Cl)c2)n[nH]1	-9%	28%	2%	2%	-2%	0%[12.7 µM]
CCOc1ccc(NC(=O)[C@H]2O[C@@H]3OC(C)(C)O[C@@H]3[C@H]3OC(C)(C)O[C@H]32)cc1	.	39%	-7%	-3%	.	7%[59 µM]
COc1ccc(N2CCN(CC(=O)NC(=O)NCc3ccco3)CC2)cc1	0%	5%	?	-7%	13%	32µM*
CC(C)OC(=O)C1Cc2ccccc2CN1S(=O)(=O)c1cccs1 (stereo unspecified)	2%	40%	-8%	?	7%	79µM*
CC(C)(C)NC(=O)c1cnn(-c2ccccc2)c1C1CCN(C(=O)OC(C)(C)C)CC1	.	43%	5%	8%[57.1 µM]	.	-3%[59 µM]
O=C(O)c1[nH]c2ccccc2c1C(c1cc(Cl)cc([N+](=O)[O-])c1O)c1c(C(=O)O)[nH]c2ccccc12	7.5µM*	-15%	?	?	-2%	.
Brc1csc2ncccc12	-6%	7%	7%	-7%	10%	-19%
O=C1/C(=C2\C(=O)N(Cc3ccc(F)cc3)c3ccccc32)SC(=S)N1CCS(=O)(=O)O	21µM*	?	10µM*	14µM*	-11%	?
CCCCNC(=O)C(CC)Sc1nc2ccccc2c(=O)n1CCc1ccc(OC)c(OC)c1 (stereo unspecified)	.	33%	-8%	-4%	.	15%[59 µM]
CNS(=O)(=O)c1cn(CC(=O)N2CCN(c3cccc(C)c3C)CC2)cc1S(=O)(=O)NC	.	23%	-14%	-13%	.	-19%[59 µM]
COc1cc(/C=C/c2nc(C#N)c(NC(C)c3ccccc3)o2)cc(OC)c1OC (stereo unspecified)	.	3%	-11%	-26%	.	-36%[59 µM]
CCC[C@H]1NC(=O)[C@H](C)N(C)C(=O)C(C)(C)C(=O)C(C)NC(=O)[C@H](Cc2ccc(OC)cc2)N(C)C(=O)[C@H](C(C)C)N(C)C(=O)CNC(=O)[C@H](CC(C)C)N(C)C(=O)CNC(=O)[C@H]([C@@H](C)CC)OC(=O)[C@H]1C (stereo partly specified)	-11%	-6%	22µM*	.	.	.
COc1cccc(-c2cnc(NCc3cc(Cl)ccc3O)n2C)c1	-5%	?	4.5µM*	40µM*	?	8.9µM*

Screening data deposited in PubChem by National Center for Advancing Translational Sciences (NCATS).
